The entries come from a sample that favours hits as a whole.
RMI FANCM FP: disruptors of RMI1/RMI2 association with MM2 peptide – biochemical, fluorescence polarization, human, primary screen; RMI core complex (RMI1/RMI2) binding to FANCM MM2 peptide, human; RMI core complex with F-MM2 peptide; active compounds read low; FP signal (polarization) at 33 µM; 70,000 tested, 0.58% active; AID 1159607, 2016; in the data active = FP signal below about 40
The depositor's hits bear a star.

SMILES	RMI FANCM FP
O=C(Nc1nnc(-c2ccccn2)o1)c1cc([N+](=O)[O-])cc([N+](=O)[O-])c1	62
O=c1[nH]c(O)c(C=C2C=Nc3ccccc32)s1	48
C(/C=C/c1ccco1)=N/Nc1nnc(-c2ccccc2)c(-c2ccccc2)n1	21*
O=c1c(Cl)c2oc3ccccc3nc-2c2ccccc12	32*
CCC(=O)c1ccc(OCC(O)CNC2CCCCCC2)cc1 (stereo not drawn)	63
Cc1nc2ccccc2n1Cc1ccc(C(=O)NCc2c(F)cccc2F)o1	64
Cc1ccccc1C(=O)N/N=C\c1ccc(OC(=O)c2ccccc2)cc1	63
O=C(O)c1cccc2c1-c1ccc(I)cc1C2	54
Cc1cc(O)c2c(c1)Cc1cccc(O)c1C2=O	-15*
COc1ccccc1-c1nc(=S)c(C(C)=O)c(C)[nH]1	59
CSc1ncc(C#N)c2nc(-c3ccc(N(C)C)cc3)nn12	-1*
N=C(N)Sc1cnc2ccccc2n1	37*
O=C1Nc2ccccc2C1Cc1ccc(N=Cc2cc(Cl)cc(Cl)c2O)cc1 (stereo not drawn)	37
CCOc1cc(-c2nnc(NC(=O)c3ccc(C(=O)c4ccccc4)cc3)o2)cc(OCC)c1OCC	61
O=C(NCCNc1ccc(C(F)(F)F)cc1[N+](=O)[O-])c1cccnc1Oc1ccccc1	57
CCOC(=O)N1CCN(C(=O)Cn2cnc3c(cnn3-c3ccc(F)cc3)c2=O)CC1	60
Cc1ccc(-c2noc(-c3cccn(CC(=O)Nc4ccc(F)cc4F)c3=O)n2)cc1	95
CN1C(=O)c2ccc(-c3ccccc3)nc2NC1C(=O)Nc1ccccc1 (stereo not drawn)	65
C[N+](C)(C)CCSSCC[N+](C)(C)C	59
COc1ccc(S(=O)(=O)NCC2CCN(Cc3ccccc3)CC2)c(OC)c1	77
CCOc1cc(C(=O)Nc2nc3ccc(C(=O)OC)cc3s2)cc(OCC)c1OCC	64
O=C1C=CC(=NS(=O)(=O)c2ccc3ccccc3c2)C=C1	37
CCOc1ccc(OCCNS(=O)(=O)c2ccc(Cl)cc2)cc1	60
Cc1ccc(S(=O)(=O)CC(=O)Nc2sc3c(c2C(N)=O)CCN(C(C)C)C3)cc1	57
COc1cn(CC(=O)Nc2ccc(F)cc2F)c(CSc2ccccc2)cc1=O	55
SMILES	RMI FANCM FP
O=C(OCCOc1ccc(Cl)cc1Cl)c1ccccc1Cl	57
COc1cc2cc(C(=O)O)cc(-c3ccc(C)cc3)c2cc1OC	60
COc1cccc(NC(=O)NNC(=O)c2cccn(Cc3cccc(F)c3)c2=O)c1	65
NC(=O)c1ccccc1NC(=O)Cc1csc(Nc2cccc(C(F)(F)F)c2)n1	66
COc1cc(CSc2nc(CC(=O)Nc3nccs3)cs2)cc(OC)c1	58
CS/C(N=CN(C)C)=N\N=C/c1c(F)cccc1Cl	56
O=C(CSc1ncnc2scc(-c3ccc(Cl)cc3)c12)N1CCCCCC1	80
Fc1ccc(N=Cc2ccc3c(c2)OCO3)cc1	54
O=c1c2sc3ccccc3c2[nH]c(=S)n1CC1CCCO1 (stereo not drawn)	57
O=C(Cn1cnc(-c2ccccc2)cc1=O)N(Cc1ccccc1)c1ccccc1	67
O=C(NCCO)C(=O)Nc1ccc(N2CCCS2(=O)=O)cc1	64
N#CC1=C(N)OC(c2ccco2)=C(C#N)C1c1ccco1 (stereo not drawn)	56
Nc1ncncc1-c1ccc(Cl)cc1	49
O=C(Cc1csc(SCc2ccc(Br)cc2)n1)Nc1nccs1	21*
N[C@H](CO)C(=O)O	49
O=C(c1ccc2nsnc2c1)N1CCN(C2c3ccccc3-c3ccccc32)CC1	55
CCn1c(=NC(=O)CCOc2ccccc2)sc2c(OC)ccc(OC)c21	59
C/C=C/CC(=O)NCC(=O)O	60
O=C(N/N=C\c1cc(Cl)cc(Cl)c1O)c1ccncc1	15
Cc1onc(-c2c(Cl)cccc2Cl)c1C(=O)N[C@@H]1C(=O)N2[C@@H]1SC(C)(C)[C@@H]2C(=O)O	65
Cc1nn(C(=O)N(c2ccccc2)c2ccccc2)c(C)c1Cl	58
O=C1c2cc(Cl)c(Cl)cc2C(=O)N1c1ccc(Oc2ccccc2)cc1	64
O=C1c2ccccc2C(=O)c2c1ccc(O)c2O	53
COc1cccc(Nc2nn3c(=O)c4cc(C)ccc4nc3s2)c1	86
O=C(c1cccc([N+](=O)[O-])c1)N1CCN(c2nnnn2-c2ccccc2)CC1	72
SMILES	RMI FANCM FP
COC(=O)N1CCc2c(sc(NC(=O)c3ccccc3)c2-c2nc3ccccc3s2)C1	70
CC(=O)OCC(=O)[C@@]1(O)CC[C@H]2[C@@H]3CCC4=CC(=O)CC[C@]4(C)[C@H]3C(=O)C[C@@]21C	58
Cc1ccc(N2C(=O)C=CC2=O)c([N+](=O)[O-])c1	-7*
N#CC(C#N)=C1CCC(=C(C#N)C#N)CC1	31*
O=C(NC(C(=O)N1CCN(C(=O)c2cccs2)CC1)S(=O)(=O)c1ccccc1)c1ccco1 (stereo not drawn)	64
COc1cn(CC(=O)NCc2ccc(C)cc2)c(CN2CCC(C)CC2)cc1=O	59
Cc1cc(NC(=O)c2ccc(OC(C)C)cc2)n(C(C)C)n1	70
O=C(NCc1ccc2[nH]c3c(c2c1)CCCC3)c1ccc([N+](=O)[O-])cc1	54
Cn1c(=O)c2c(SCC(=O)OCc3ccccc3)ccnc2n(C)c1=O	56
O=C(Nc1cc(Cl)cc(Cl)c1)C12CC3CC(C1)CC(C(=O)Nc1cc(Cl)cc(Cl)c1)(C3)C2	59
CCOc1ccccc1C(=O)Nc1ccc(-c2nc3cccnc3s2)cc1	94
COc1ccc(Cl)cc1NC(=O)CSc1cn(CCNC(=O)c2c(F)cccc2F)c2ccccc12	66
Cc1cc(-c2ccccc2)nc2oc3c(SCC(=O)c4ccc(-c5ccccc5)cc4)ncnc3c12	32*
CCS(=O)(=O)c1ccc(CC(=O)N2CCN(c3nc4c(C)ccc(Cl)c4s3)CC2)cc1	49
NC[C@@H]1O[C@H](O[C@H]2[C@@H](O)[C@H](O[C@@H]3[C@@H](O)[C@H](N)C[C@H](N)[C@H]3OC3O[C@H](CO)[C@@H](O)[C@H](O)[C@H]3N)O[C@@H]2CO)[C@H](N)[C@@H](O)[C@@H]1O (stereo partly drawn)	4*
O=C1c2ccccc2C(=O)N1c1cccc(F)c1	59
CCOC(=O)/C(C#N)=C/c1ccc(-c2cccs2)s1	82
CC1(C)CC(=O)c2c(nc(SCC(=O)c3ccc(Cl)c(Cl)c3)c(C#N)c2-c2ccccc2)C1	131
Cc1nc(C)c(NC(=O)Nc2ccc(Cl)cc2)cc1NC(=O)Nc1ccc(Cl)cc1	104
N#Cc1c(-c2ccco2)c2c([nH]c1=O)-c1ccccc1CC2	-59
O=C(/C=C/c1cccs1)Nc1cccc2c(NC(=O)/C=C/c3cccs3)cccc12	91
O=C(c1cn(Cc2ccccc2)cc2c(=O)n(-c3ccccc3)nc1-2)N1CCOCC1	53
Cc1cc(C(=O)CSc2ncnc3scc(-c4ccccc4)c23)c(C)n1-c1cc(Cl)ccc1Cl	81
O=C(O)c1ccccc1Nc1ccccc1	55
OCCN1CCN(c2cc(-c3ccccc3)nc3c(-c4ccc(Cl)cc4)cnn23)CC1	28*
O=C1c2c(O)cccc2Cc2cccc(O)c21	-5*
CC(=O)N1CCc2c(sc(NC(=O)CSc3ccc(Cl)cc3)c2C(N)=O)C1	-4*

Assay outcomes from PubChem.
